Test results taken from PubChem BioAssay AID2229 (National Center for Advancing Translational Sciences (NCATS), 2010).
Activity calls are given as the source filed them.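 Rule for the calls: active = a thermal shift above zero, meaning the compound raised the protein's melting temperature; inactive = the rest.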

Molecular target: Luciferin 4-monooxygenase (Photinus pyralis) (UniProt P08659)
Experiment: Thermal Shift Assay for Inhibitors of FLuc (Firefly Luciferase, Photinus pyralis) in Absence of ATP
Details: purified FLuc, SYPRO Orange thermal shift, no ATP; at 200 µM; stronger effect = higher value
Description: Firefly (Photinus pyralis) luciferase (FLuc) is widely used as a reporter in biological assays. […] In order to determine if FLuc thermal stabilization parallels inhibitor potency, a fluorescence-based thermal denaturation assay was developed in this present study. An environmentally sensitive fluorescence dye, SYPRO Orange (Invitrogen, presently Life Technologies) was utilized to monitor the fluorescence change as a function of temperature. The dye preferentially binds to the hydrophobic regions of the protein, and its high signal-to-noise ratio, large Stokes shift and high excitation wavelength make it ideal for thermal shift application. In this assay, the melting temperature (Tm) (the inflection point of the protein melt transition) was assessed for each sample tested. Differences in the Tm between controls and compound-containing samples were determined (the thermal shift or delta Tm), and compounds were ranked by the degree of their thermal shift at the top concentration (200 uM). […] FLuc catalyzes light production in bioluminescent organisms. The reaction requires luciferin, ATP and O2 as substrate, and it includes the formation of a luciferyl-AMP intermediate and the subsequent production of light, AMP, oxyluciferin and CO2. In this study, PTC124 and analogues were evaluated for their potential to stabilize FLuc in the absence and presence of ATP. This particular BioAssay is in the absence of ATP. See related BioAssay "Thermal Shift Assay for Inhibitors of FLuc (Firefly Luciferase, Photinus pyralis) in the Presence of ATP" See [6] for more details on this assay and related studies. Welch, et al. PTC124 targets genetic disorders caused by nonsense mutations. Nature 447 (2007) 87-91. D.S. Auld, N. Thorne, W.F. Maguire, and J. Inglese, Mechanism of PTC124 activity in cell-based luciferase assays of nonsense codon suppression. […]
Assay Protocol: 1.8 uM FLuc was tested in Tris-acetate buffer (pH 7.6) or phosphate buffer saline (pH 7.4). […] Fluorescence intensity changes (Ex 490/Em 575 nm) were monitored with a charge-coupled device (CCD) camera. […]

Chain of Luciferin 4-monooxygenase (Photinus pyralis) (P08659 whole entry, looked up): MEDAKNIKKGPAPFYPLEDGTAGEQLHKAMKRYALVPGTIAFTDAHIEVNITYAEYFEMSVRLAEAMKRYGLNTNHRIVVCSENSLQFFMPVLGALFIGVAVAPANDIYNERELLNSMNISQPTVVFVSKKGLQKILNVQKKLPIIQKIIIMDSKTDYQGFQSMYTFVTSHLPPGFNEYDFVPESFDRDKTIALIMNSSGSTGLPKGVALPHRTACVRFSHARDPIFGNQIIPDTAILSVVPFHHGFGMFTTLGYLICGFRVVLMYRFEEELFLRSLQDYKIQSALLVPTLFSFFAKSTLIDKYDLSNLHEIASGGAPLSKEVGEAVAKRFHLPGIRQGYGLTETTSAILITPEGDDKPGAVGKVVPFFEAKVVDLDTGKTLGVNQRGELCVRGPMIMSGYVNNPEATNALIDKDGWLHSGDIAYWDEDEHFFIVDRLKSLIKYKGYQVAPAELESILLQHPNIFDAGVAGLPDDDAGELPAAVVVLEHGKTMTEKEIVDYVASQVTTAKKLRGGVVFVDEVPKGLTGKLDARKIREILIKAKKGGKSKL

Thermal shift (delta Tm), active:
O=C(O)c1ccc(-c2noc(-c3ccccc3F)n2)cc1 5.87 °C
Nc1ncnc2c1ncn2[C@@H]1O[C@H](COP(=O)(O)OC(=O)c2cccc(-c3noc(-c4ccccc4F)n3)c2)[C@@H](O)[C@H]1O 28.3 °C
NC(=O)c1cccc(-c2noc(-c3ccccc3F)n2)c1 2.84 °C
